Assay results published in PubChem BioAssay (NCI).
This is part of a sample that, as a whole, favours compounds with a hit. Of some 83,000 tested, about 20% had one in any assay.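 Interpretation: 100, growth as untreated; towards 0, rising growth inhibition; 0, no net growth; 0 to -100, cell death. Compounds scoring below 10 were considered active.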 Values without a mark were called inactive. The source made the active and inactive calls.

Test system: SK-MEL-5 melanoma
Assay: NCI-60 one-dose screen, 48 h (100 = growth as untreated, 0 = no growth, -100 = all killed)
Conditions: 10 µM unless noted

Row | SMILES | growth
1 | Cc1ccc2c(c1)C(=O)/C(=C/c1ccc(OCC(=O)c3ccccc3)cc1)O2 | 86.9%
2 | O=C1C2CC=CCC2C(=O)N1CNc1ccc(Cl)cc1 (stereo unspecified) | 95%
3 | O=C1C[C@H](Sc2nc(-c3ccc(F)cc3)cc(C(F)(F)F)n2)[C@H]2CO[C@@H]1O2 | 97.5%
4 | CCN(CC)CCCNc1cccc2c(SCc3ccccc3)ccnc12 | 85.4%
5 | CCCCCCCCCCCCCC1=NCCN1CCO | 81.8%
6 | CCN1CCN(Cc2ccc(NC(=O)Nc3nc4ccc(Oc5ccnc(C(=O)NC)c5)cc4s3)cc2C(F)(F)F)CC1 | 19.8%
7 | CCCCN(CCCC)CCC(C)(O)c1cc2ccccc2c2ccccc12 (stereo unspecified) | 102%
8 | CCCCN(CC)CCCCCCCCCCN1CCCc2cc(OC)ccc21 | 92.1%
9 | N#Cc1ccc(NC(=O)Nc2ccc(Cc3ccc(NC(=O)Nc4ccc(C#N)cc4)cc3)cc2)cc1 | 10.5%
10 | Clc1nc(Cl)c2c3c(sc2n1)CCCC3 | 50.8%
11 | COc1cc(-c2nc3ccccc3s2)ccc1NC(=O)COc1ccc(Cl)cc1 | 73.7%
12 | CCN(CC)CC(O)CNc1c2ccc([N+](=O)[O-])cc2nc2cc(OC)c(OC)cc12 (stereo unspecified) | -78.3% (active)
13 | Cc1ccc(/C=C2\Oc3cc(OCC(=O)c4ccc(Cl)cc4)ccc3C2=O)cc1 | 86.3%
14 | O=c1c(/C=C/c2ccco2)nnc(SCCN2CCOCC2)n1/N=C/c1ccc([N+](=O)[O-])cc1 | 91.1%
15 | CNC(=O)c1cc(Oc2ccc3nc(NC(=O)Nc4ccc(CN5CCOCC5)c(C(F)(F)F)c4)sc3c2)ccn1 | -55.4% (active)
16 | COC1=CC(=O)C(OC)=C(OC)C1=O | 97.5%
17 | CN(CC(=O)N(Cc1ccc(C2CCCCC2)cc1)c1ccc(C(=O)NO)cc1)S(=O)(=O)c1c(F)c(F)c(F)c(F)c1F | 99.6%
18 | O=C1Nc2c(ccc(Cl)c2Cl)/C1=C/c1cc(Br)c(O)c(Br)c1 | 23.2%
19 | Oc1ccccc1N=Cc1c(O)ccc2ccccc12 | 77.3%
20 | c1ccc(CSc2ncnc3nc[nH]c23)nc1 | 100%
21 | CCN(CC)c1ccc(CNc2cc(C)nc3ccc(OC)cc23)cc1 | 39%
22 | CC1CN(Cc2ccco2)C(=S)N(c2ccccc2)C1=O (stereo unspecified) | 100%
23 | C=C1CC[C@@H]2[C@](C)(COC(C)=O)[C@H](OC(C)=O)CC[C@@]2(C)[C@@H]1CC(NCc1ccc(F)cc1)C1=CCOC1=O (stereo partly specified) | 11.8%
24 | O=C1/C(=C\c2cn(C(=O)c3ccc(Cl)cc3)c3ccccc23)c2ccccc2N1c1c(Cl)cccc1Cl | 107%
25 | CSc1[nH]c2ncnc(N)c2c1C#N | 99.9%
26 | Cn1c2ccccc2c2c3c(c4c5ccccc5[nH]c4c21)C(=O)N(N)C3=O | 31%
27 | CC(=O)CC(C)(C)c1ccc(Cl)cc1 | 108%
28 | OC(c1cc(-c2ccccc2)nc2ccc(Cl)cc12)C1CCCCN1 (stereo unspecified) | -5.63% (active)
29 | CCN(CC)Cc1cc(Nc2c3ccccc3nc3cc(Cl)ccc23)ccc1O | -100% (active)
30 | O=[N+]([O-])c1c(F)cccc1Nc1cccc(F)c1 | 101%

Test system: UACC-62 melanoma
Assay: as above
Conditions: 10 µM unless noted

Row | SMILES | growth
31 | Cc1ccc2c(c1)C(=O)/C(=C/c1ccc(OCC(=O)c3ccccc3)cc1)O2 | 63.8%
32 | O=C1C2CC=CCC2C(=O)N1CNc1ccc(Cl)cc1 (stereo unspecified) | 62.7%
33 | O=C1C[C@H](Sc2nc(-c3ccc(F)cc3)cc(C(F)(F)F)n2)[C@H]2CO[C@@H]1O2 | 98.2%
34 | Cc1cc(=O)oc2cc(Oc3nc(-c4cccs4)cn4c(-c5cccs5)cnc34)ccc12 | 71.1%
35 | CCCCN(CCCC)Cc1c(C)[nH]c2cc(OC)ccc2c1=O | 101%
36 | CCCCCCCCCCCCCC1=NCCN1CCO | 93.5%
37 | N#Cc1ccc(NC(=O)Nc2ccc(Cc3ccc(NC(=O)Nc4ccc(C#N)cc4)cc3)cc2)cc1 | 14.2%
38 | CCN(CC)c1ccc(/C=C/C2=[N+](C)c3ccccc3C2(C)C)cc1 | 16%
39 | COc1ccc(OCC(=O)Nc2ccc(-c3nc4ccccc4s3)cc2C)cc1 | 83.2%
40 | O=c1c(/C=C/c2ccco2)nnc(SCCN2CCOCC2)n1/N=C/c1ccc([N+](=O)[O-])cc1 | 96.2%
41 | Cc1ccc(SCN2CCN(c3cccc(Cl)c3)CC2)cc1 | 89%
42 | COC1=CC(=O)C(OC)=C(OC)C1=O | 87.5%
43 | CN(CC(=O)N(Cc1ccc(C2CCCCC2)cc1)c1ccc(C(=O)NO)cc1)S(=O)(=O)c1c(F)c(F)c(F)c(F)c1F | 94.5%
44 | Oc1ccccc1N=Cc1c(O)ccc2ccccc12 | 63.8%
45 | c1ccc(CSc2ncnc3nc[nH]c23)nc1 | 88.4%
46 | CN(C)c1ccc(/C=C(\C#N)c2nc3ccccc3s2)cc1 | 101%
47 | C=C1CC[C@@H]2[C@](C)(COC(C)=O)[C@H](OC(C)=O)CC[C@@]2(C)[C@@H]1CC(NCc1ccc(F)cc1)C1=CCOC1=O (stereo partly specified) | 32.2%
48 | O=C(O)c1cccnc1Br | 96%
49 | C=CC[N+]1(CC)CCN=C1CCCCCCCCCCCCCCCCC (stereo unspecified) | -86.1% (active)
50 | O=C1/C(=C\c2cn(C(=O)c3ccc(Cl)cc3)c3ccccc23)c2ccccc2N1c1c(Cl)cccc1Cl | 95.4%
51 | CSc1[nH]c2ncnc(N)c2c1C#N | 85.9%
52 | Cn1c2ccccc2c2c3c(c4c5ccccc5[nH]c4c21)C(=O)N(N)C3=O | 22.6%
53 | CC(=O)CC(C)(C)c1ccc(Cl)cc1 | 101%
54 | OC(c1cc(-c2ccccc2)nc2ccc(Cl)cc12)C1CCCCN1 (stereo unspecified) | -31.2% (active)
55 | CCN(CC)Cc1cc(Nc2c3ccccc3nc3cc(Cl)ccc23)ccc1O | -97.2% (active)
56 | COc1ccc(-c2cn3c(-c4ccc(OC)cc4)cnc3c(Oc3ccc4c(C)cc(=O)oc4c3)n2)cc1 | 50.1%
